Screening results from PubChem.
CYP2C9 inh – blocks human cytochrome P450 2C9; CYP2C9 Supersomes, luciferin-H conversion, luminescence; inhibition, % at 5 µM; 96,000 compounds, 20% hits; AID 777;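 active means blocking of liver enzyme CYP2C9 beyond about 50% at 5 µM, limit read from the data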
Target sequence (P11712 whole entry, looked up): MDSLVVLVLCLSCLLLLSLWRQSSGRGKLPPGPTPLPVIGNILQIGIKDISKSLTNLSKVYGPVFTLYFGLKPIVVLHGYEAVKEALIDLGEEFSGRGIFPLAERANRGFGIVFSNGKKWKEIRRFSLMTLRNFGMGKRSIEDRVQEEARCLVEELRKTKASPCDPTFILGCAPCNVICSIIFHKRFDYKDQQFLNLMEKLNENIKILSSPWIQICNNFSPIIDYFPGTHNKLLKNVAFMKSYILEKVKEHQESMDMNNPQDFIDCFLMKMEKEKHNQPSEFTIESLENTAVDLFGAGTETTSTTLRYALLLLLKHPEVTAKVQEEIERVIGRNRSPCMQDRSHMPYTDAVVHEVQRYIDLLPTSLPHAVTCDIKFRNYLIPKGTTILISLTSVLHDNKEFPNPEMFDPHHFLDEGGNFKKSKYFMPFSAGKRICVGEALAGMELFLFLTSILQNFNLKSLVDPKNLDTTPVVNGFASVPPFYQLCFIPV
E-sel TNF inh – blocks E-selectin expression induced by TNF alpha; 120,000 compounds, 0.71% hits; AID 1246; inhibition, % at 2 µM; HUVEC TNFa-induced E-selectin immunofluorescence, high content;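 active means inhibition above the batch mean plus 3 SD, and confirmed as a hit on visual image review, cut at about 43% in these data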;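 further: 0% = TNF-stimulated DMSO wells and 100% = unstimulated control wells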
F-actin modifier – modifiers of cytoskeleton assembly | HUVEC TNFa F-actin phalloidin imaging, high content | 91,000 compounds, 0.18% hits | inhibition, % at 2 µM;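 active means inhibition above the batch mean plus 3 SD and confirmed as a hit by visual image inspection, cut at about 30% in these data, passing the limit was not always enough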
CYP2C19 inhib – inhibitors of human CYP2C19; CYP2C19 Supersomes, luciferin-H EGE luminescence, 30 min; P33261; 96,000 compounds, 21% hits; inhibition, % at 5 µM; AID 778;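 active means CYP2C19 inhibition above a set limit at 5 µM in the primary screen, cut at about 50% in these data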;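 further: plate controls were negative control wells for no effect and 2.5 mM tranylcypromine positive control for full effect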
CYP2C9 activ – increases human cytochrome P450 2C9 activity; P11712; recombinant CYP2C9, luciferin-H conversion, luminescence; stronger effect = higher value; factor 1 = untreated enzyme, 0 = blocked; activation factor at 5 µM; 96,000 compounds, 1.4% hits;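 active means activation factor of 2 or more for CYP2C9 at a 5 µM dose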;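 further: 0 = sulfaphenazole-blocked wells and 1 = vehicle-only wells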
CYP2C19 activ – increases human CYP2C19 enzyme activity; activation factor at 5 µM; 96,000 tested, under 10 active; P33261; AID 1025; recombinant CYP2C19, luciferin-H EGE luminescence; stronger effect = higher value; 0 = fully inhibited enzyme, 1 = untreated enzyme;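 active means activation factor of at least 2 at 5 µM in the primary screen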;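 further: 0 = wells with 2.5 mM tranylcypromine and 1 = vehicle-only wells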
Starred values were filed as active, the others as inactive; / = no result given. Most compounds without a hit are left out; they make up all but 22% or so of the library.

SMILES	CYP2C9 inh	E-sel TNF inh	F-actin modifier	CYP2C19 inhib	CYP2C9 activ	CYP2C19 activ
COc1ccc(S(=O)(=O)Nc2cc3c(C(C)=O)c(C)oc3c3ccccc23)cc1	84.0*	29.3	/	92.7*	0.2	0.1
CCOC(=O)C1CCN(C(=O)Nc2ccccc2Cl)CC1	5.4	-40.3	/	64.8*	0.9	0.4
O=C(NC1CC2CCC1C2)C1COc2ccccc2O1 (stereo not given)	1.1	-33.8	-10.8	52.3*	1	0.5
Cc1ccc(S(=O)(=O)N(C)C)cc1NC(=S)N1CCCCC1CO (stereo not given)	/	-14.6	/	/	/	/
CC(C)(C)OC(=O)N[C@@H](Cc1ccccc1)c1nnc(SCC(=O)c2ccc(Cl)cc2)o1	61.4*	-12.1	9.9	60.8*	0.4	0.4
COc1ccc(CNc2nc(NCc3ccc(OC)cc3)n(C(=O)c3ccccc3[N+](=O)[O-])n2)cc1	69.5*	-3.0	-31.9	40.3	0.3	0.6
CC1=C(C(=O)OC2CCCCCCC2)C(c2ccc(O)cc2)NC(=O)N1 (stereo not given)	92.2*	/	-19.5	81.8*	0.1	0.2
O=C(N/N=C/c1ccc(OC(=O)c2ccco2)cc1)c1ccccn1	/	17.6	/	/	/	/
COc1ccc(N=c2oc3c(OC)cccc3cc2C(=O)NCc2ccco2)c(OC)c1	53.8*	/	5.6	30.1	0.5	0.7
C=CCN1C(=O)NC(c2ccccc2)(C(F)(F)F)S/C1=C(\C#N)c1nnc(N2CCOCC2)n1-c1ccccc1 (stereo not given)	/	19.8	/	/	/	/
CCN(CC)CCNC(=O)c1ccc(NC(=O)c2ccc(Cl)c(S(=O)(=O)Nc3ccccc3OC)c2)cc1	23.9	-31.5	-7.1	19.3	0.8	0.8
COC1CCCCC1NS(=O)(=O)c1ccccc1 (stereo not given)	11.0	7.3	18.4	56.5*	0.9	0.4
COc1cccc(-n2c(SCC(=O)Nc3ccc4c(c3)CCC4)nc3ccccc3c2=O)c1	/	16.7	/	/	/	/
CC1CCc2c(C(=O)N3CCN(S(=O)(=O)c4cccs4)CC3)csc2C1 (stereo not given)	77.1*	8.3	7.3	77.7*	0.2	0.2
O=C(OCCN1CCCC1=O)c1cc(F)c(F)c(F)c1F	/	9.3	/	/	/	/
COc1ccc(-c2cc3nc(C)cc(N4CC(C)CC(C)C4)n3n2)cc1 (stereo not given)	/	-5.2	-18.4	/	/	/
O=S(=O)(Nc1nccs1)c1ccc(NS(=O)(=O)c2cccs2)cc1	89.6*	9.6	-3.0	-11.0	0.1	1.1
COc1ccc(NC(=O)C(NC(=O)CNC(C)=O)c2ccc(C)cc2)cc1 (stereo not given)	7.9	16.7	10.8	7.8	0.9	0.9
Cc1ccc(S(=O)(=O)N2CCN(C(=O)CN3CCCCC3)C2)cc1	-7.5	13.8	/	3.1	1.1	1
O=C1CCCc2ccccc2N1Cc1ccc(Cl)cc1Cl	87.1*	-4.4	-39.1	94.3*	0.1	0.1
CCOC(=O)C1CCCN(Cc2cc(=O)oc3cc(C)ccc23)C1 (stereo not given)	/	39.6	/	/	/	/
O=C(CCC1N=C2c3ccccc3N=C(SCc3ccc(Cl)cc3)N2C1=O)NCc1ccco1 (stereo not given)	76.6*	/	-10.3	35.5	0.2	0.6
COc1nc(Oc2ccc(C(=O)OCC(N)=O)cc2)nc(N(C)C)n1	-16.3	-6.4	-16.8	-12.1	1.2	1.1
COc1ccc(OC)c(NC(=O)CNC(=O)c2cccs2)c1	18.7	-0.4	10.9	53.6*	0.8	0.5
CCN(CC)S(=O)(=O)c1ccc(C(=O)NC2=C(C(=O)OC)SCC2)cc1	48.0	/	9.9	10.3	0.5	0.9
SMILES	CYP2C9 inh	E-sel TNF inh	F-actin modifier	CYP2C19 inhib	CYP2C9 activ	CYP2C19 activ
CCC(C)N1CC(C(=O)O)CC1=O (stereo not given)	3.0	-14.3	-11.9	2.4	1	1
COc1ccc(CC(=O)NCc2cccs2)cc1OC	-2.3	1.8	-2.1	42.9	1	0.6
N#CCSc1nc2sc3c(c2c(=O)n1C1CCCCC1)CCCC3	45.4	4.5	-3.2	8.5	0.5	0.9
O=C(Nc1cccc(-c2nc3ncccc3o2)c1)c1sc2ccccc2c1Cl	42.5	-39.1	-12.7	5.2	0.6	0.9
Cc1cc(=O)n(CCC(=O)O)c2ccccc12	-30.7	/	-2.5	-22.5	1.3	1.2
Cc1ccc(N(C(C)C(=O)Nc2ccc(S(=O)(=O)N3CCOCC3)cc2)S(C)(=O)=O)cc1 (stereo not given)	27.3	-25.9	-6.4	7.8	0.7	0.9
Cc1onc(-c2ccccc2Cl)c1C(=O)Nc1nnc(-c2ccc(Cl)cc2Cl)s1	65.6*	-4.2	6.7	4.5	0.3	1
CCOC(=O)c1sc2nc[nH]c(=O)c2c1C	14.1	7.0	-5.4	13.3	0.9	0.9
Nc1nnc(CC(=O)N/N=C/c2cccc(OCCOc3ccccc3)c2)s1	0.0	/	-6.3	-8.1	1	1.1
Cc1ccc(Cl)cc1N(Cc1ccc(C(=O)NCc2cccnc2)cc1)S(=O)(=O)c1ccccc1	58.5*	-33.3	-22.4	35.8	0.4	0.6
COc1cc(Cl)c(S(=O)(=O)N2CC(C)OC(C)C2)cc1Cl (stereo not given)	-71.0	-27.0	-9.3	84.1*	1.7	0.2
COc1ccc(-n2nnc3c(=O)n(Cc4cccc(C)c4)cnc32)cc1	55.8*	/	-10.9	24.2	0.4	0.8
O=c1cc(-c2ccccc2)[nH]c2[nH]n(-c3ccccc3)c(=O)c12	56.5*	6.7	-7.4	0.0	0.4	1
O=C(NC(Cc1ccccc1)c1ccc2c(c1)OCCCO2)c1ccccc1F (stereo not given)	82.9*	-29.3	18.6	77.1*	0.2	0.2
Cc1nc(C)c(C(=O)NCc2ccccc2Cl)o1	-4.6	/	-2.4	1.0	1	1
COc1cc(C)ccc1OCCOc1ccccc1Cl	28.4	-45.9	2.4	70.0*	0.7	0.3
COC(=O)Cc1cnc(NC(=O)C2C3CCC(C3)C2C(=O)O)s1 (stereo not given)	-12.8	-6.2	-21.1	-8.0	1.1	1.1
CC(C)C(NC(=S)NCc1ccccc1)C(=O)O (stereo not given)	34.2	-3.1	-0.8	86.2*	0.7	0.1
Cn1nccc1C(=O)Nn1cnnc1	1.7	/	-3.3	-13.7	1	1.1
CC1(c2ccccc2)CC(c2ccccc2)=Nc2nonc2N1 (stereo not given)	51.6*	/	-8.6	94.1*	0.5	0.1
COc1ccc(C(=O)Nn2c(C3CCC3)nc3ccccc3c2=O)c(OC)c1	/	-7.2	-10.7	/	/	/
CC1CCN(c2nc3ccc(C(=O)N4CCN(Cc5ccccc5)CC4)cc3s2)CC1	37.4	9.7	14.9	59.6*	0.6	0.4
CC/C(=N\NC(=O)c1ccc(-c2ccccc2)cc1)C12CC3CC(CC(C3)C1)C2	39.3	/	16.8	67.1*	0.6	0.3
O=C(Nc1ccc(F)cc1)c1csc(Cc2ccccc2)n1	/	-1.9	/	/	/	/
Cc1ccc(C(=O)NCC(=O)OC(C)C(=O)NCCC2=CCCCC2)cc1C (stereo not given)	/	14.3	/	/	/	/
CCOC(=O)CN(C(=O)CSc1nnc(C)n1-c1ccccc1)c1ccccc1	23.6	-14.7	-3.4	9.4	0.8	0.9
CCN(CC)Cc1cc(CCNC(=O)c2ccc(Cl)cc2)ccc1O	-5.3	9.1	2.7	-0.9	1.1	1
O=C(c1ccc2nc(N3CCCCC3)sc2c1)N1CCN(Cc2ccc3c(c2)OCO3)CC1	83.3*	10.4	/	88.7*	0.2	0.1
